Measured values published in PubChem BioAssay (Tox21).
Where “and” joins values, the source holds several entries; their conditions need not be identical. Equal values may be shown once. Inconclusive results are not listed. Some structures have more than one record in an assay (separate samples or runs), and their calls can disagree. Calls of active or inactive are those of the source. Unless noted, calls come from the whole dose curve; as a rule, active = well fitted curve in the direction sought with a large enough effect in the repeat runs; inconclusive = weak or mixed curves; inactive = no such curve, though single readings can be large; an effect the other way counts as inactive or inconclusive.

Key:
[1] = qHTS assay to identify small molecule agonists of the hypoxia (HIF-1) signaling pathway - cell viability counter screen (AID 1224844; calls by dose curve; note: nearly all actives have a fitted effect of over 50% in size)
Procedure, shortened: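 HRE-bla ME-180; 0.5% dFBS; cpd 17 h, 37C, 5% CO2; CellTiter-Glo lum., 30 min RT, post-FRET read, same wells.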

[2] = qHTS assay to identify small molecule agonists of H2AX (AID 1224845; active = well fitted activation curve with a large enough effect in the signal ratio in the repeat runs, not every such curve was filed as active; the % refers to the signal ratio)
Procedure, shortened: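 Phospho-H2AX Ser139 measured by HTRF (ex 320 nm; em 665 and 620 nm) after 24 hr antibody incubation. Compounds, 15 concentrations, 0.76% DMSO, were applied to CHO-K1 cells for 3hr at 37C before lysis.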

[3] = qHTS assay to identify small molecule agonists of the hypoxia (HIF-1) signaling pathway (AID 1224846; active = well fitted activation curve with a large enough effect in the signal ratio in the repeat runs, not every such curve was filed as active; the % refers to the signal ratio)
Procedure, shortened: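 Reporter induction in HRE-bla ME-180 cells is taken as agonism: cells sit 5 hrs after plating, receive compounds or DMSO only, incubate 17 hrs at 37C under 5% CO2, and are loaded with CCF4-AM for beta-lactamase FRET measurement.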

[4] = qHTS assay to identify small molecule agonists of H2AX - cell viability counter screen (AID 1224847; calls by dose curve; note: top concentration of the series differs between compounds; nearly all actives have a fitted effect of over 30% in size)
Procedure, shortened: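 Compounds tested at 15 concentrations were incubated 3 hr at 37C with wild-type CHO-K1 cells; cellular ATP-based luminescence (CellTiter-Glo) indicated viability.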

[5] = qHTS assay to identify small molecule antagonists of the estrogen related receptor (ERR) signaling pathway from Tox21 library (AID 1224848); note: nearly all actives have a fitted effect of over 50% in size; note: potency is the fitted concentration of half-maximal effect
Procedure, shortened: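 Luciferase luminescence (ONE-Glo, 30 min room temperature) was the read-out. Cells of the NTP-supplied ERR line, 2,000 per well, were given 6 h at 37 C before compound addition in DMSO and 18 h exposure at 37 C.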

[6] = qHTS assay to identify small molecule agonists of the estrogen related receptor (ERR) signaling pathway from Tox21 library (AID 1224849; calls by dose curve; note: nearly all actives have a fitted effect of over 15% in size); conditions: ERR reporter cell line, ONE-Glo luciferase, 18 h
Procedure, shortened: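 Tox21 compounds tested for ERR agonism in an NTP reporter cell line: 18 h treatment at 37 C, then ONE-Glo luminescence.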

[7] = qHTS RealTime-Glo MT Cell Viability Assay in HepG2 cells - 24 hour (AID 1224867); note: nearly all actives have a fitted effect of over 50% in size
Procedure, shortened: (§1)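 HepG2 cells (600/well) were dispensed with RealTime-Glo reagents, incubated 5 h at 37 °C, then treated with compounds in DMSO for up to 40 h. Nonlytic NanoLuc luminescence reflecting viable cells was read at each stated time point.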

[8] = A CellTox Green Cytotoxicity Assay to monitor cytotoxicity in HEK293 cells - 0 hour (AID 1224869); note: nearly all actives have a fitted effect of over 50% in size
Procedure, shortened: (§2)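 Tox21 screen in HEK293: membrane-impermeant cyanine dye fluoresces on binding dead-cell DNA; compound pinned 5 h post-seeding, plates held at 37 C, signal read repeatedly through 40 h.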

[9] = qHTS RealTime-Glo MT Cell Viability Assay in HepG2 cells - 40 hour (AID 1224870); note: nearly all actives have a fitted effect of over 50% in size
Procedure, shortened: (§3)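 Real-time viability: cells seeded at 600 per well together with NanoLuc and cell-permeant prosubstrate, compounds added after 5 h incubation. Luminescence tracked at 0, 8, 16, 24, 32 and 40 h of exposure.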

[10] = A CellTox Green Cytotoxicity Assay to monitor cytotoxicity in HEK293 cells - 40 hour (AID 1224871); note: nearly all actives have a fitted effect of over 45% in size
Procedure, shortened: as §2

[11] = qHTS RealTime-Glo MT Cell Viability Assay in HepG2 cells - 8 hour (AID 1224873); note: nearly all actives have a fitted effect of over 55% in size
Procedure, shortened: as §3

[12] = A CellTox Green Cytotoxicity Assay to monitor cytotoxicity in HEK293 cells - 24 hour (AID 1224875); note: nearly all actives have a fitted effect of over 45% in size
Procedure, shortened: as §2

[13] = qHTS RealTime-Glo MT Cell Viability Assay in HepG2 cells - 32 hour (AID 1224877); note: nearly all actives have a fitted effect of over 55% in size
Procedure, shortened: as §1

[14] = A CellTox Green Cytotoxicity Assay to monitor cytotoxicity in HepG2 cells - 24 hour (AID 1224878); note: nearly all actives have a fitted effect of over 45% in size
Procedure, shortened: (§4)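 Measurements at 0, 8, 16, 24, 32 and 40 h of treatment captured CellTox Green fluorescence in HepG2 cells that had been co-plated with reagent and preincubated 5 h at 37 C/5% CO2.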

[15] = A CellTox Green Cytotoxicity Assay to monitor cytotoxicity in HepG2 cells - 40 hour (AID 1224879); note: nearly all actives have a fitted effect of over 40% in size
Procedure, shortened: as §4

[16] = qHTS RealTime-Glo MT Cell Viability Assay in HEK293 cells - 32 hour (AID 1224868)
Procedure, shortened: (§5)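 HEK293 cells seeded with NanoLuc/prosubstrate reagent, rested 5 h at 37 C, then dosed and kept at 37 C up to 40 h. Nonlytic real-time luminescence from viable cells read at 0, 8, 16, 24, 32 and 40 h.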

[17] = qHTS RealTime-Glo MT Cell Viability Assay in HEK293 cells - 16 hour (AID 1224872)
Procedure, shortened: as §5

[18] = qHTS RealTime-Glo MT Cell Viability Assay in HEK293 cells - 40 hour (AID 1224874); conditions: RealTime-Glo luminescence; max response: stronger effect = lower value; note: nearly all actives have a fitted effect of over 50% in size
Procedure, shortened: (§6)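 HEK293 + NanoLuc + prosubstrate, 600 cells/well; 5 h, 37 C/5% CO2; compound 23 nL in DMSO by pintool; 37 C; luminescence read at 0, 8, 16, 24, 32 and 40 h time points.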

[19] = A CellTox Green Cytotoxicity Assay to monitor cytotoxicity in HepG2 cells - 16 hour (AID 1224876); note: nearly all actives have a fitted effect of over 45% in size
Procedure, shortened: as §4

[20] = qHTS RealTime-Glo MT Cell Viability Assay in HEK293 cells - 0 hour (AID 1224880)
Procedure, shortened: as §6
% is set by controls: 0 for no effect and ±100 for the full control effect.

CC(C)Oc1ccc2c(=O)c(-c3ccccc3)coc2c1
inactive: Potency [1] | outcome [2] | Potency [3] | Potency [4] | Potency [5] | Potency [7] | Potency [8] | Potency [9] | Potency [10] | Potency [11] | Potency [12] | Potency [13] | Potency [14] | Potency [15]
active: activity change, positive = activation ([6]; at 42.5 µM (top of the series)) 38.2% and 33.2%

O=C(OCc1ccccc1)c1ccccc1O
inactive: Potency [1] | outcome [2] | Potency [3] | Potency [4] | Potency [7] | Potency [16] | Potency [8] | Potency [9] | Potency [10] | Potency [17] | Potency [11] | max response [18] -14.6% and -4.96% | Potency [12] | Potency [19] | Potency [13] | Potency [14] | Potency [15]

c1cc(-c2ccncc2)ccn1
inactive: Potency [1] | outcome [2] | Potency [3] | Potency [4] | Potency [7] | Potency [16] | Potency [8] | Potency [9] | Potency [10] | Potency [17] | Potency [11] | max response [18] -8.48% and 4.82% | Potency [12] | Potency [19] | Potency [13] | Potency [14] | Potency [15]

CCOCCOCCO
inactive: Potency [1] | outcome [2] | Potency [3] | Potency [4] | Potency [5] | activity change, positive = activation ([6]; at 92.4 µM (top of the series)) -1.39% and 2.46% | Potency [7] | Potency [16] | Potency [8] | Potency [9] | Potency [10] | Potency [17] | Potency [11] | max response [18] 10.2% and 7.38% | Potency [12] | Potency [19] | Potency [13] | Potency [14] | Potency [15] | Potency [20]

Cc1ccc2c(n1)Oc1ccc(C(C)C(=O)OCC(=O)N(C)C)cc1C2 (stereo unspecified)
24.3% (active) and 6.58% (inactive): activity change, positive = activation ([6]; at 42.5 µM (top of the series))
inactive: Potency [1] | outcome [2] | Potency [3] | Potency [4] | Potency [5] | Potency [7] | Potency [16] | Potency [8] | Potency [9] | max response [18] -20.9% and -25.9% | Potency [12] | Potency [13] | Potency [14] | Potency [15] | Potency [20]

Nc1ccc(Cl)cc1Cl
inactive: Potency [1] | outcome [2] | Potency [3] | Potency [4] | Potency [5] | activity change, positive = activation ([6]; at 92.4 µM (top of the series)) 1.8% | Potency [7] | Potency [16] | Potency [8] | Potency [9] | Potency [10] | Potency [17] | Potency [11] | max response [18] 8.67% and 2.84% | Potency [12] | Potency [19] | Potency [13] | Potency [14] | Potency [15]

CCOC(=O)C(C#N)=C(c1ccccc1)c1ccccc1
inactive: Potency [1] | outcome [2] | Potency [3] | Potency [4] | activity change, positive = activation ([6]; at 42.5 µM (top of the series)) -21.7% | activity change, positive = activation ([6]; at 92.4 µM (top of the series)) -34.2% | Potency [7] | Potency [16] | Potency [8] | Potency [9] | Potency [17] | Potency [11] | max response [18] -18.4% and -13.3% | Potency [12] | Potency [13] | Potency [14] | Potency [15] | Potency [20]
active: Potency [5] 48.6 µM

CCCCC(CC)COP(=O)(OCC(CC)CCCC)OCC(CC)CCCC (stereo unspecified)
inactive: Potency [1] | outcome [2] | Potency [3] | Potency [4] | Potency [7] | Potency [16] | Potency [8] | Potency [9] | Potency [10] | Potency [17] | Potency [11] | max response [18] -14.5% | Potency [12] | Potency [19] | Potency [13] | Potency [14] | Potency [15] | Potency [20]

Cc1ncc[nH]1
inactive: Potency [1] | outcome [2] | Potency [3] | Potency [4] | Potency [7] | Potency [16] | Potency [8] | Potency [9] | Potency [17] | Potency [11] | max response [18] 3.53% and 2.93% | Potency [12] | Potency [19] | Potency [13] | Potency [14] | Potency [15] | Potency [20]

O=C(c1ccccc1)c1ccccc1O
inactive: Potency [1] | outcome [2] | Potency [3] | Potency [5] | activity change, positive = activation ([6]; at 92.4 µM (top of the series)) -0.602% and -1.04% | Potency [7] | Potency [16] | Potency [8] | Potency [9] | Potency [17] | Potency [11] | max response [18] -15.9% and -14.9% | Potency [12] | Potency [13] | Potency [14] | Potency [15] | Potency [20]

OC(CCl)CCl
inactive: Potency [1] | outcome [2] | Potency [3] | Potency [4] | Potency [7] | Potency [16] | Potency [8] | Potency [9] | Potency [10] | Potency [17] | Potency [11] | max response [18] 2.58% and 9.25% | Potency [12] | Potency [19] | Potency [13] | Potency [14] | Potency [15] | Potency [20]

OCCO
inactive: Potency [1] | outcome [2] | Potency [3] | Potency [4] | Potency [7] | Potency [16] | Potency [8] | Potency [9] | Potency [10] | Potency [17] | Potency [11] | max response [18] -5.99% and -0.466% | Potency [12] | Potency [19] | Potency [13] | Potency [14] | Potency [15] | Potency [20]
